Growth inhibition data for 19 compounds are collected here from PubChem BioAssay (NCI).

The panel holds about 79,000 compounds, 15% with a hit somewhere; the sample as a whole holds those more often. Values without a mark were called inactive. No stated cut-off is given here; in the data, active means growth inhibition above about 70%; inactive means the rest.

A short description of one assay: NCI Yeast Anticancer Drug Screen. Data for the mgt1 strain (AID 153). The conditions noted are these: S. cerevisiae mgt1 mutant growth inhibition; at 1.2 µM; stronger effect = higher value. The method in brief:
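Measured: inhibition of mgt1 yeast growth by compound, normalized to vehicle-treated cultures.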
Take `CNC(=O)OCc1c(COC(=O)NC)c(C)n(-c2ccc(Cl)c(Cl)c2)c1C`: the growth inhibition is -35%.

Take `O=C(O)/C=C\C(=O)NNc1ccc(Br)cc1`: the growth inhibition was -1%.

Turning to `S=c1[nH]nc(Cc2ccccc2)c(=S)[nH]1`, the growth inhibition was 23%.

Regarding `COc1ccc2nc3cccc([N+](=O)[O-])c3c(NCCCO)c2c1`, the growth inhibition is 12%.

In the case of `CCN(CC)CCSc1c2ccccc2nc2cc(NCC(=O)Nc3ccccc3-c3ccccc3NC(=O)CNc3ccc4c(SCCN(CC)CC)c5ccccc5nc4c3)ccc12`, the growth inhibition is 9%.

Regarding `Cc1ccc(N(C=O)c2c([N+](=O)[O-])cc([N+](=O)[O-])c3c2=[N+]([O-])CN=3)cc1`, the growth inhibition is 10%.

In the case of `COc1ccc(C(=O)OCCc2ccccc2)cc1`, the growth inhibition was -4%.

Consider `COc1ccc(C(=O)NCCN(C)C)c2nc3ccccc3cc12`, for which the growth inhibition was 7%.

Consider `NCC(O)CSCc1ccc(Cl)cc1` (stereo not drawn), for which the growth inhibition was -4%.

For `O=C(/C(=C/c1ccccc1)CBr)c1ccccc1`, the growth inhibition is -1%.

As for `O=C(Cc1ccccc1F)NC1=C(Cl)C(=O)c2ccccc2C1=O`, the growth inhibition was -2%.

As to `Cc1cccc(N2CCN(C(=O)/C(=C/c3ccccc3)NC(=O)c3ccccc3)CC2)c1`, the growth inhibition was -4%.

As to `c1cc(Nc2ccc3c(c2)OCO3)c2cc(C3CCCCC3)ccc2n1`, the growth inhibition was -2%.

Take `COc1cc(NCCCCCNC(C)C)c2ncccc2c1Cl`: the growth inhibition is -5%.

In the case of `COc1ccc2cc(CN3CCC(C4CCN(Cc5ccc6cc(OC)ccc6c5)CC4)CC3)ccc2c1`, the growth inhibition was -9%.

For `CC(=O)O/N=C/c1c2ccccc2cc2ccccc12`, the growth inhibition is -4%.

Take `CC[C@@]1(OC(=O)CN(C)C)C(=O)OCc2c1cc1n(c2=O)Cc2cc3ccccc3nc2-1`: the growth inhibition was -1%.

As for `CCCCCCC(CCl)c1sc(-c2csc(CCNC(=O)OC(C)(C)C)n2)nc1C(=O)OC` (stereo not drawn), the growth inhibition is -1%.

As to `O=C1C(Br)=CC(Br)(Br)C=C1Br`, the growth inhibition is 9%.

The same assay, now with this note: S. cerevisiae mgt1 mutant growth inhibition; at 3.7 µM; stronger effect = higher value.
On to `CNC(=O)OCc1c(COC(=O)NC)c(C)n(-c2ccc(Cl)c(Cl)c2)c1C`, for which the growth inhibition was -40%.

`O=C(O)/C=C\C(=O)NNc1ccc(Br)cc1`: the growth inhibition is 32%.

`S=c1[nH]nc(Cc2ccccc2)c(=S)[nH]1`: the growth inhibition is 47%.

Consider `COc1ccc2nc3cccc([N+](=O)[O-])c3c(NCCCO)c2c1`, for which the growth inhibition was 51%.

For `CCN(CC)CCSc1c2ccccc2nc2cc(NCC(=O)Nc3ccccc3-c3ccccc3NC(=O)CNc3ccc4c(SCCN(CC)CC)c5ccccc5nc4c3)ccc12`, the growth inhibition is 17%.

With `Cc1ccc(N(C=O)c2c([N+](=O)[O-])cc([N+](=O)[O-])c3c2=[N+]([O-])CN=3)cc1`, the growth inhibition was -1%.

In the case of `COc1ccc(C(=O)OCCc2ccccc2)cc1`, the growth inhibition was -3%.

Take `COc1ccc(C(=O)NCCN(C)C)c2nc3ccccc3cc12`: the growth inhibition was 19%.

On to `NCC(O)CSCc1ccc(Cl)cc1` (stereo not drawn), for which the growth inhibition was -2%.

Turning to `O=C(/C(=C/c1ccccc1)CBr)c1ccccc1`, the growth inhibition is 7%.

As for `O=C(Cc1ccccc1F)NC1=C(Cl)C(=O)c2ccccc2C1=O`, the growth inhibition is 11%.

With `Cc1cccc(N2CCN(C(=O)/C(=C/c3ccccc3)NC(=O)c3ccccc3)CC2)c1`, the growth inhibition was -4%.

In the case of `c1cc(Nc2ccc3c(c2)OCO3)c2cc(C3CCCCC3)ccc2n1`, the growth inhibition is -4%.

As to `COc1cc(NCCCCCNC(C)C)c2ncccc2c1Cl`, the growth inhibition is -3%.

As to `COc1ccc2cc(CN3CCC(C4CCN(Cc5ccc6cc(OC)ccc6c5)CC4)CC3)ccc2c1`, the growth inhibition was -5%.

For the compound `CC(=O)O/N=C/c1c2ccccc2cc2ccccc12`, the growth inhibition was -3%.

Regarding `CC[C@@]1(OC(=O)CN(C)C)C(=O)OCc2c1cc1n(c2=O)Cc2cc3ccccc3nc2-1`, the growth inhibition is 1%.

For `CCCCCCC(CCl)c1sc(-c2csc(CCNC(=O)OC(C)(C)C)n2)nc1C(=O)OC` (stereo not drawn), the growth inhibition was -3%.

With `O=C1C(Br)=CC(Br)(Br)C=C1Br`, the growth inhibition was 1%.
